This note sets out measurements from PubChem BioAssay.

A short description of experiment [1]: sensitizers of A549 cells to miR-34 induction, primary screen, imaging, A549 dox-inducible miR-34, nuclei and caspase counts (AID 1347080). The conditions noted are these: A549 miR-34 inducible, Hoechst nuclei count, 48 h.
Experiment [2] is described as follows: inhibitors of Cryptococcus chitosan production, flow cytometry, Cibacron Brilliant Red staining (AID 1347148; call rule not given here;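 also: compound exposure lasted three days at 37 degrees C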). As to conditions: Cryptococcus neoformans chitosan, stronger effect = lower value; at 10 µM unless noted. Background: Flow cytometry measures light scatter and fluorescence of single cells or particles in a stream.
The mark [3] stands for this setting: stronger effect = lower value, cell number ratio, induced over uninduced.
[4] abbreviates: measured here: relative caspase fold change +Dox/-Dox.
Setting [5] is: measured here: total cells with miR-34 induction, stronger effect = lower value.
[6] abbreviates: measured here: total cells without miR-34 induction.

Each structure is given as a SMILES string. The source made the active and inactive calls.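 The calls were made as follows, unless noted: active = compounds whose cell count with miR-34 switched on is under 0.7 times the count with it off; inactive = the rest.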 Peptide text beside a SMILES is read from it. * marks the point of attachment. Cbz = O=C(OCc1ccccc1)*; Boc = CC(C)(C)OC(=O)*

`O=C[C@@H]1CCCN1C(=O)[C@@H]1CCCN1C(=O)OCc1ccccc1` (Cbz-Pro-Pro-aldehyde): the figures for the fold change in experiment [1] (setting [3]) and in experiment [1] (setting [4]) were 0.854 (inactive) and 1.14, respectively. Further, the cell count was 5160 in experiment [1] (setting [5]) and 6040 in experiment [1] (setting [6]). Besides, the fold fluorescence in experiment [2] was 5.13 [at 151.3 µM] (inactive).

For `CC[C@H]1[C@@H]2C=C[C@@H]3[C@H]4C/C=C\C(=O)NCCC[C@@H]5NC(=O)C(=C5O)C(=O)CC[C@@H]4C[C@@H]3[C@H]2C[C@H]1C`, the fold change in experiment [1] (setting [3]) was 1.96 (inactive); in experiment [1] (setting [4]), 0.587. The cell count came out at 636 in experiment [1] (setting [5]) and 324 in experiment [1] (setting [6]). Further, the fold fluorescence in experiment [2] was 7.3 [at 104 µM] (inactive).

As to `CC(=O)OCOC(c1cc([N+](=O)[O-])ccc1Oc1ccc(Br)cc1)P(=O)(OCOC(C)=O)OCOC(C)=O` (stereo not given), the fold change in experiment [1] (setting [3]) is 1.27 (inactive); in experiment [1] (setting [4]), 0.666. For the same compound, the results for the cell count in experiment [1] (setting [5]) and in experiment [1] (setting [6]) were 3110 and 2450, respectively. Moreover, the fold fluorescence in experiment [2] was 3.77 [at 80.6 µM] (inactive).

Regarding `CSCC[C@H](NC(=O)[C@H](Cc1ccccc1)NC[C@@H](NC[C@@H](N)CS)C(C)C)C(=O)O`, the fold change was 0.931 (inactive) in experiment [1] (setting [3]) and 1.07 in experiment [1] (setting [4]). The cell count was determined as 6180 in experiment [1] (setting [5]) and 6640 in experiment [1] (setting [6]). In addition, the fold fluorescence in experiment [2] is 4.75 [at 106.2 µM] (inactive).

With `C=CC1CN2CCC1C[C@@H]2[C@H](O)c1ccnc2ccc(OC)cc12` (stereo not given in full), the fold change in experiment [1] (setting [3]) was 0.899 (inactive); in experiment [1] (setting [4]), 1.42. In addition, the figures for the cell count in experiment [1] (setting [5]) and in experiment [1] (setting [6]) were 4890 and 5440, respectively. Further, the fold fluorescence in experiment [2] is 5.27 [at 154.1 µM] (inactive).

With `N#C/C(=C/c1ccc(O)c(O)c1)C(=O)OC/C=C/c1ccccc1`, the values for the fold change in experiment [1] (setting [3]) and in experiment [1] (setting [4]) were 1.11 (inactive) and 1.47, respectively. The cell count in experiment [1] (setting [5]) is 4460; in experiment [1] (setting [6]), 4020. Besides, in experiment [2], the fold fluorescence is 10.2 [at 155.6 µM] (inactive).

On to `C[C@H]([C@H](C)N1CC(=O)NC(=O)C1)N1CC(=O)NC(=O)C1`, for which the fold change in experiment [1] (setting [3]) is 0.938 (inactive); in experiment [1] (setting [4]), 0.644. Also, the cell count turned out to be 1940 in experiment [1] (setting [5]) and 2070 in experiment [1] (setting [6]). Besides, the fold fluorescence in experiment [2] was 4.39 [at 177.1 µM] (inactive).

With `CC12C=CC(=O)C=C1CCC1C2=CCC2(C)C1CC[C@@H]2C(=O)CN1CCN(c2cc(N3CCCC3)nc(N3CCCC3)n2)CC1` (stereo not given in full), the figures for the fold change in experiment [1] (setting [3]) and in experiment [1] (setting [4]) were 0.969 (inactive) and 1.43, respectively. The cell count was determined as 4330 in experiment [1] (setting [5]) and 4470 in experiment [1] (setting [6]). Besides, the fold fluorescence in experiment [2] is 7.93 [at 81.9 µM] (inactive).

For the compound `COC(=O)/C=C/c1ccc(C(=O)NCC(=O)N[C@@H](CCC(=O)OC)C(=O)N[C@@H](CC(C)C)C(N)=O)cc1`, the figures for the fold change in experiment [1] (setting [3]) and in experiment [1] (setting [4]) were 0.902 (inactive) and 1.99, respectively. The figures for the cell count in experiment [1] (setting [5]) and in experiment [1] (setting [6]) were 5510 and 6100, respectively. For the same compound, in experiment [2], the fold fluorescence was 4.66 [at 96.4 µM] (inactive).

`Clc1ccc2ncnc(NCc3ccc4c(c3)OCO4)c2c1`: the fold change was 0.968 (inactive) in experiment [1] (setting [3]) and 1.41 in experiment [1] (setting [4]). For the same compound, the values for the cell count in experiment [1] (setting [5]) and in experiment [1] (setting [6]) were 3640 and 3760, respectively. The fold fluorescence in experiment [2] is 6.11 [at 159.4 µM] (inactive).

`NC(=NCc1ccc(Cl)cc1Cl)NC(=O)c1nc(Cl)c(N)nc1N`: the fold change in experiment [1] (setting [3]) is 1.01 (inactive); in experiment [1] (setting [4]), 0.617. Moreover, the cell count in experiment [1] (setting [5]) came out at 1450; in experiment [1] (setting [6]), 1430. Further, the fold fluorescence in experiment [2] is 10.2 [at 117.6 µM] (inactive).

On to `CCCCC[C@@H](O)/C=C/[C@H]1[C@H](C/C=C\CCCC(=O)O)C(=O)C[C@@H]1O`, for which the fold change in experiment [1] (setting [3]) is 0.916 (inactive); in experiment [1] (setting [4]) it was 0.858. Moreover, the cell count was determined as 4850 in experiment [1] (setting [5]) and 5300 in experiment [1] (setting [6]). For the same compound, the fold fluorescence in experiment [2] was 3.88 (inactive).

Take `CCCC(=O)Nc1nc2c(ncn2C2O[C@H]3COP(=O)(O)O[C@@H]3[C@@H]2OC(=O)CCC)c(=O)[nH]1` (stereo not given in full): the fold change in experiment [1] (setting [3]) is 1.02 (inactive); in experiment [1] (setting [4]), 0.664. Also, the cell count in experiment [1] (setting [5]) was found to be 5430; in experiment [1] (setting [6]) it was 5330. Further, the fold fluorescence in experiment [2] is 6.9 [at 103 µM] (inactive).

Turning to `CCCCCCCCCCC1=C(C)C(=O)C(OC)=C(OC)C1=O`, the values for the fold change in experiment [1] (setting [3]) and in experiment [1] (setting [4]) were 0.94 (inactive) and 1.42, respectively. Further, the values for the cell count in experiment [1] (setting [5]) and in experiment [1] (setting [6]) were 3450 and 3660, respectively. The fold fluorescence in experiment [2] was 4.65 [at 155.1 µM] (inactive).

`CCCCCC(=O)/C=C/C=C\C/C=C\C/C=C\CCCC(=O)O`: the fold change is 0.995 (inactive) in experiment [1] (setting [3]) and 1.32 in experiment [1] (setting [4]). Also, the cell count in experiment [1] (setting [5]) turned out to be 6100; in experiment [1] (setting [6]) it was 6140. Also, the fold fluorescence in experiment [2] is 5.6 [at 1 µM] (inactive).

With `CCCCCCCCCC(=O)OC[C@H](CO)OC(=O)CCCCCCCCC`, the figures for the fold change in experiment [1] (setting [3]) and in experiment [1] (setting [4]) were 0.939 (inactive) and 0.854, respectively. Moreover, the cell count in experiment [1] (setting [5]) was 5260; in experiment [1] (setting [6]), 5600. Further, the fold fluorescence in experiment [2] is 7.36 (inactive).

As for `CCCC[C@@H](C)/C=C(C)/C=C(\C)C(=O)NC1=C[C@@](O)(/C=C/C=C/C=C/C(=O)NC2=C(O)CCC2=O)[C@@H]2O[C@@H]2C1=O`, the fold change is 1.01 (inactive) in experiment [1] (setting [3]) and 1.03 in experiment [1] (setting [4]). Moreover, the cell count worked out at 1310 in experiment [1] (setting [5]) and 1290 in experiment [1] (setting [6]). The fold fluorescence in experiment [2] was 7.73 [at 90.8 µM] (inactive).

As for `CCCCCCCCCCCCCCCCCCc1ccc(C(=O)/C=C/C(=O)O)cc1`, the fold change in experiment [1] (setting [3]) was 0.918 (inactive); in experiment [1] (setting [4]), 0.873. Further, the cell count in experiment [1] (setting [5]) amounted to 5110; in experiment [1] (setting [6]) it was 5560. Besides, in experiment [2], the fold fluorescence is 13.3 [at 116.6 µM] (inactive).

As to `CC(=O)N[C@@H](CC(C)C)C(=O)N[C@@H](CC(C)C)C(=O)N[C@H](C=O)CCCN=C(N)N`, the values for the fold change in experiment [1] (setting [3]) and in experiment [1] (setting [4]) were 0.979 (inactive) and 0.761, respectively. Besides, the values for the cell count in experiment [1] (setting [5]) and in experiment [1] (setting [6]) were 5980 and 6110, respectively. The fold fluorescence in experiment [2] is 4.98 [at 117.2 µM] (inactive).

With `CC(C)[C@@H]1NC(=O)[C@H](Cc2ccccc2)NC(=O)[C@@H](CC(=O)O)NC(=O)CNC(=O)[C@H](CCCN=C(N)N)NC1=O`, the fold change in experiment [1] (setting [3]) was 1.03 (inactive); in experiment [1] (setting [4]), 0.655. Moreover, the cell count came out at 1320 in experiment [1] (setting [5]) and 1280 in experiment [1] (setting [6]). Further, the fold fluorescence in experiment [2] was 6.81 [at 87 µM] (inactive).

Turning to `CCCCC/C=C\C\C=C/C=C/C=C/[C@@H](SC[C@H](N)C(=O)NCC(=O)O)[C@@H](O)CCCC(=O)O`, the fold change in experiment [1] (setting [3]) is 0.978 (inactive); in experiment [1] (setting [4]), 1.35. For the same compound, the cell count in experiment [1] (setting [5]) came to 5990; in experiment [1] (setting [6]) it was 6130. Also, in experiment [2], the fold fluorescence was 3.83 [at 1 µM] (inactive).

`CC(C)[C@H](NC(=O)CNC(=O)OC(C)(C)C)C(=O)N[C@H](C=O)C(C)C` (Boc-Gly-Val-Val-aldehyde): the results for the fold change in experiment [1] (setting [3]) and in experiment [1] (setting [4]) were 0.895 (inactive) and 1.12, respectively. The cell count came out at 5740 in experiment [1] (setting [5]) and 6410 in experiment [1] (setting [6]). Moreover, in experiment [2], the fold fluorescence was 10.2 [at 139.9 µM] (inactive).

On to `CC(C)C[C@@H](/C=C/S(C)(=O)=O)NC(=O)[C@H](CC(C)C)NC(=O)[C@H](CC(C)C)NC(=O)OCc1ccccc1`, for which the fold change was 0.878 (inactive) in experiment [1] (setting [3]) and 1.63 in experiment [1] (setting [4]). The cell count is 585 in experiment [1] (setting [5]) and 666 in experiment [1] (setting [6]). In experiment [2], the fold fluorescence is 3.84 [at 90.6 µM] (inactive).

Turning to `C=C[C@@]1(C)CC(=O)[C@]2(O)[C@@]3(C)[C@H](O)CCC(C)(C)[C@@H]3[C@H](O)[C@H](OC(C)=O)[C@@]2(C)O1`, the fold change in experiment [1] (setting [3]) was 0.854 (inactive); in experiment [1] (setting [4]) it was 0.977. Besides, the cell count in experiment [1] (setting [5]) came out at 5250; in experiment [1] (setting [6]), 6150. In experiment [2], the fold fluorescence was 6.21 [at 121.8 µM] (inactive).
